Results published in the supplement of paper PMC4371806.
Whole data set: some 1,600 compounds, median “plate-normalized OD600 growth (mean of duplicates)” near 0.31, cut for the lowest 2% near 0.23. The full list was thinned out, with the lowest values kept by preference.

Tested on: Escherichia coli BW25113
Assay: plate-normalized OD600 growth (mean of duplicates) (OD600 (normalized)); higher = more growth (less inhibition)
Conditions: 10 µM
Method: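 E. coli BW25113 in LB (100 µl, 96-well, no shaking) was exposed to 10 µM of each compound (here the ChemBridge subset of a ~30,000-member library) and grown at 37°C for 24 h or 15°C for 48 h, in duplicate. Growth was read as OD600 and the duplicate ODs were normalized across screening plates to correct plate-to-plate variation.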

Row | Compound | plate-normalized OD600 growth (temperature: 15°C, 48 h) | plate-normalized OD600 growth (temperature: 37°C, 24 h)
1 | COc1cccc(NC(=O)c2ccncc2)c1 | 0.261 | 0.618
2 | Cc1ccc(NC(=O)c2c(O)c3ccccc3[nH]c2=O)c(C)c1 | 0.27 | 0.648
3 | CC(=O)Nc1ccc2oc(-c3cccc(I)c3)nc2c1 | 0.235 | 0.614
4 | CCSC1=C(C#N)C(c2ccc(Cl)cc2Cl)CC(=O)N1 (configuration not stated) | 0.255 | 0.65
5 | CC1(C)CC(=O)C2=C(C1)Nc1ccccc1NC2c1ccccc1F (configuration not stated) | 0.25 | 0.618
6 | Cc1cc(=O)[nH]c2ccc([N+](=O)[O-])cc12 | 0.244 | 0.609
7 | Cc1n[nH]c(=O)c2cc3c(C)n[nH]c(=O)c3cc12 | 0.259 | 0.622
8 | Cc1cc(=O)[nH]c(SCC(=O)Nc2ccc(Br)cc2)c1C#N | 0.214 | 0.594
9 | C=CCSc1nc(O)c(CC)c(=O)n1-c1ccccc1 | 0.233 | 0.62
10 | O=C1c2cccc([N+](=O)[O-])c2C(=O)N1n1cnnc1 | 0.258 | 0.629
11 | CN1CCCN(Cc2cc(F)ccc2F)CC1 | 0.273 | 0.623
12 | c1ccc(CN2C3=NCCCN3c3ccccc32)cc1 | 0.249 | 0.625
13 | CC(=O)Nc1ccc(S(=O)(=O)N2CCCC(CO)C2)cc1 (configuration not stated) | 0.29 | 0.63
14 | Cc1nonc1NC(=O)Nc1ccncc1 | 0.18 | 0.615
15 | Cc1[nH]n(-c2ccccc2)c(=O)c1C=O | 0.224 | 0.605
16 | O=C(O)CSc1nccn1Cc1ccccc1 | 0.244 | 0.625
17 | CCOC(=O)N1CCN(Cc2c(F)cccc2F)CC1 | 0.263 | 0.656
18 | N#CC1=C(SCC(=O)Nc2ccc(Br)cc2)NC(=O)C(C#N)C12CCCCC2 (configuration not stated) | 0.257 | 0.604
19 | COc1ccc(NCc2ccc(Cl)cc2Cl)cc1OC | 0.22 | 0.625

Row | Compound | plate-normalized OD600 growth (temperature: 15°C, 48 h) | plate-normalized OD600 growth (temperature: 37°C, 24 h)
20 | CC1(C)CC(=O)C2=C(C1)Nc1ccccc1NC2c1cc2c(cc1[N+](=O)[O-])OCO2 (configuration not stated) | 0.225 | 0.606
21 | NCC(=O)Nc1ccc(Br)cc1 | 0.227 | 0.606
22 | Cn1c(C=O)nc2cc([N+](=O)[O-])ccc21 | 0.241 | 0.625
23 | CN(C)c1ccc(CN2CCc3c([nH]c4ccccc34)C2)cc1 | 0.275 | 0.622
24 | Cc1cccc(-c2nc(-c3cccnc3)no2)c1 | 0.244 | 0.605
25 | Cc1cccc(NC(=O)COc2ccc(C)c(C)c2)c1 | 0.237 | 0.601
26 | COc1ccccc1NS(=O)(=O)c1ccc(Cl)cc1 | 0.256 | 0.651
27 | O=C(O)CCCC(=O)Nc1ccc(Cl)c(Cl)c1 | 0.247 | 0.602
28 | Cc1ccc(NCc2ccc([N+](=O)[O-])cc2)cc1C | 0.237 | 0.605
29 | CN1CCCN(Cc2ccc([N+](=O)[O-])o2)CC1 | 0.258 | 0.607
30 | CC1=C(C#N)C(c2ccc(N(C)C)cc2)C2=C(CCCC2=O)N1 (configuration not stated) | 0.248 | 0.638
31 | O=C(Nc1ccccc1F)c1ccc([N+](=O)[O-])o1 | 0.201 | 0.592
32 | Cc1ccc(NC(=O)[C@@H]2C3C=CC(C3)[C@@H]2C(=O)O)c(C)c1 (some centres not stated) | 0.247 | 0.648
33 | CCOc1ccc(C(=O)Nc2ccc(S(=O)(=O)Nc3nccs3)cc2)cc1 | 0.241 | 0.613
34 | O=C(COc1ccc(Cl)cc1Cl)Nc1ccc(C(=O)O)cc1 | 0.261 | 0.618
35 | O=C(c1sc2ccccc2c1Cl)N1CCN(CCN2C(=O)C3C4C=CC(C4)C3C2=O)CC1 (configuration not stated) | 0.243 | 0.611
36 | CSc1nc2sc3c(c2c(=O)n1C)CCCC3 | 0.246 | 0.618
37 | COc1cc(OC)cc(C(=O)Nc2cccc(C)c2C)c1 | 0.253 | 0.63
38 | O=C(O)c1ccc2c(c1)C(=O)N(c1c[nH]c(=O)[nH]c1=O)C2=O | 0.239 | 0.592

Row | Compound | plate-normalized OD600 growth (temperature: 15°C, 48 h) | plate-normalized OD600 growth (temperature: 37°C, 24 h)
39 | c1cncc(-c2nc3c4c5c(sc4ncn3n2)CCCC5)c1 | 0.261 | 0.628
40 | COc1ccc(S(=O)(=O)N2CCCC2)cc1 | 0.219 | 0.612
41 | Nc1nc2sc3c(c2cc1C(=O)N1CCOCC1)CCCC3 | 0.253 | 0.625
42 | N#CC1=C(N)Oc2cc(N)ccc2C1c1ccc(Br)s1 (configuration not stated) | 0.262 | 0.636
43 | c1cc2cn[nH]c2cc1NC1CCCCCC1 | 0.233 | 0.604
44 | COc1ccc(N(C(=O)c2ccc(F)cc2)C2=CC3CCC(C2)N3C)cc1 (configuration not stated) | 0.247 | 0.619
45 | CCOc1ccc(C(=O)c2ccc([N+](=O)[O-])cc2Cl)cc1 | 0.265 | 0.637
46 | COc1cc2c(cc1OC)C(c1cc(OC)c(OC)c(OC)c1)N(C)CC2 (configuration not stated) | 0.244 | 0.624
47 | Cc1n[nH]c(C)c1CCCCOc1ccc(Br)cc1 | 0.216 | 0.601
48 | COc1ccc(-c2cn3ccccc3n2)cc1F | 0.229 | 0.633
49 | Cc1ccc(-c2nc3ccccc3[nH]2)cc1N | 0.222 | 0.616
50 | NC1CCCc2c1[nH]c1ccc([N+](=O)[O-])cc21 (configuration not stated) | 0.173 | 0.552
51 | N#CSCCCCOc1ccccc1Cl | 0.251 | 0.605
52 | COc1ccc(NCc2ccc(C)s2)cc1OC | 0.244 | 0.604
53 | Cc1cc([N+](=O)[O-])nn1CC(=O)NCC(C)C | 0.264 | 0.617
54 | COc1cc(CN2CCSCC2)c([N+](=O)[O-])cc1OC | 0.23 | 0.6
55 | CCCn1c(SCCC(=O)O)nc2ccccc21 | 0.257 | 0.621
56 | COc1ccc(-c2c(C)[nH]n3c(=O)cc(-c4ccc([N+](=O)[O-])cc4)nc23)cc1 | 0.24 | 0.608
